Measured values published in PubChem BioAssay (NCI).
The panel holds about 83,000 compounds, 20% with a hit somewhere; the sample as a whole holds those more often.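 Cells were grown in 96-well plates and exposed to the test compound at a single concentration for 48 hours; results are reported as percent growth, with values below 10 considered active.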 Calls of active or inactive are those of the source.

tested on: NCI-H460 lung; assay: NCI-60 one-dose screen, 48 h (100 = growth as untreated, 0 = no growth, -100 = all killed); conditions: 10 µM unless noted
Description: Growth inhibition of the NCI-H460 human Non-Small Cell Lung tumor cell line is measured as a screen for anti-cancer activity. Cells are grown in 96 well plates and exposed to the test compound for 48 hours. Compounds are tested at a single concentration, which is 10^-5 M for most compounds. The reported endpoint is percent growth (GI% or GIPRCNT), where numbers from 0 - 100% represent growth inhibition, and numbers from -100% - 0 represent cell death. For example, a value of 40 represents 60% growth inhibition. A value of 0 means no net growth occurred over the course of the experiment. A value of -40 indicates 40% of cells at the beginning of the experiment died by the end of the experiment. A value of -100 means all cells are dead at the end of the experiment.
NCI-60 Human Tumor Cell Lines Screen was performed using the standard one-dose NCI protocol, which is described in more detail at https://dtp.cancer.gov/discovery_development/nci-60/default.htm.
Compounds with GIPRCNT values below 10 were considered active. Activity score was based on GIPRCNT using the following formula: […]
Score is 0 for GIPRCNT values of 100 or above, 50 for GIPRCNT values of 0, and 100 for GIPRCNT values of -100.

| Compound | growth |
| --- | --- |
| COc1ccc2c(c1)C1(C(=O)N2)C(C#N)=C(c2ccccc2)Nc2c1c(-c1ccccc1)nn2-c1ccccc1 (stereo not given) | -26.1% (active) |
| COCCc1n(Cc2ccc3ccccc3c2)c2ccccc2[n+]1Cc1ccc2ccccc2c1 | -65.3% (active) |
| COc1cc(C2=NN(c3ccccc3)C(c3cccc(Nc4ccnc5cc(C(F)(F)F)ccc45)c3)C2)cc(OC)c1OC (stereo not given) | 96.2% (inactive) |
| CC(=O)Nc1c(C(=O)Nc2ccccc2)sc2nc3c(cc12)C(OC(C)=O)CCC3 (stereo not given) | 108% (inactive) |
| C/C(=N/Nc1nc2ccccc2n1C)c1ccccn1 | -23.3% (active) |
| CCOC(=O)c1cnn(-c2nc(-c3ccc(F)cc3)c(C#N)c(N3CCOCC3)n2)c1N | 100% (inactive) |
| N#Cc1nc(-c2ccccc2)oc1S(=O)(=O)NCC(c1ccc(Cl)cc1)N1CCCCC1 (stereo not given) | 77.2% (inactive) |
| COc1cccc(C(=O)OCCn2nc3c4c(cccc42)C(=O)c2ccccc2-3)c1O | 28.2% (inactive) |
| COc1ccc2[nH]c(=O)c(/C=C/C(=O)/C=C/c3ccc(O)c(OC)c3)cc2c1 | 20.1% (inactive) |
| Cc1[nH]c(N=Nc2ccccc2)nc1N=Nc1ccccc1 | 16.2% (inactive) |
| CC(=O)c1cnc(-c2ccccc2)nc1CBr | 98.2% (inactive) |
| C=C1C(=O)O[C@H]2[C@H]1CC/C(C=Nc1c(N)cc(C(F)(F)F)cc1Br)=C\CC[C@@]1(C)O[C@@H]21 | 26.7% (inactive) |
| O=S(=O)(Nc1nccs1)c1ccc(Nc2nc(-c3ccncc3)cs2)cc1 | 99.3% (inactive) |
| Nc1c(C(=O)Nc2cccc3ccccc23)sc2nc3c(cc12)COCC3 | 31.1% (inactive) |
| O=c1cc(/C=N\Nc2nc(-c3ccc(Cl)cc3Cl)cs2)c2cc(Cl)ccc2o1 | 96.1% (inactive) |
| C=C1C(=O)O[C@H]2[C@H]1CC/C(COC(=O)CCC(=O)OC/C1=C/CC[C@@]3(C)O[C@H]3[C@H]3OC(=O)C(=C)[C@@H]3CC1)=C\CC[C@@]1(C)O[C@@H]21 | 93.9% (inactive) |
| COC(=O)/C=C1\SC(=Nc2ccc(C(F)(F)F)cc2)N(CCc2c[nH]c3ccccc23)C1=O | -47.4% (active) |
| CCN1CCN(c2ccc(NC(=O)Nc3nc4ccc(-c5ccccc5OC)cc4s3)cc2)CC1 | -64.4% (active) |
| CCCn1cc(/C=N\N=C2\C(=O)Nc3ccc(C)cc32)c2ccccc21 | 32.1% (inactive) |
| C#CC[C@@H]1C[C@]2(C)[C@H]3CC[C@@H]4[C@H]5[C@H](C(=C)C)CC[C@]5(C(=O)O)CC[C@@]4(C)[C@]3(C)CC[C@H]2C(C)(C)[C@H]1O | 10.4% (inactive) |

| Compound | growth |
| --- | --- |
| COc1ccc2nc(-c3ccc(Cl)cc3)cc(C(=O)N3N=C(c4ccc(N)cc4)CC3c3ccccc3)c2c1 (stereo not given) | 25.5% (inactive) |
| CCOc1ccc(C2N(c3cc(OC)c(OC)c(OC)c3)C(=O)C2(F)F)cc1 (stereo not given) | 12.7% (inactive) |
| C#C[C@@]1(O)[C@@H](CO)O[C@@H](n2cc(-c3ccco3)c3c(N)ncnc32)[C@@H]1O | 52.1% (inactive) |
| CC(C)NS(=O)(=O)c1cccc(-c2ccc3c4c(n(CCCN(C)C)c(=O)c3c2)-c2ccccc2C4=O)c1 | 28.5% (inactive) |
| CC(=O)c1c(OCC#N)ccc2c(C)cc(=O)oc12 | 103% (inactive) |
| Nc1c(C(=O)Nc2cccc3ccccc23)sc2nc3c(cc12)CCCCC3 | 9.6% (active) |
| COc1ccc(-n2cc(COc3ccc4c5ccnc(C)c5n(CC(C)C)c4c3)nn2)cc1 | 69.5% (inactive) |
| CC(C)(C)c1ccc2oc(=O)n(SC(Cl)(Cl)Cl)c2c1 | 96.6% (inactive) |
| CC(C)C[C@H](C(=O)O)N(C)C(=O)[C@@H]1CCCN1C(=O)[C@H](C)OC(=O)[C@H](CCC(N)=O)NC(=O)[C@@H]1CCC(=O)N1 | 111% (inactive) |
| CN(C)CSc1nc2ccccc2s1 | 109% (inactive) |
| CCOC(=O)C1=C(C)n2nc(CC#N)c(C#N)c2NC1c1ccc(CC)cc1 (stereo not given) | 104% (inactive) |
| CC(C)(C)CC(C)(C)Cc1ccc(OCCOCC[N+](C)(C)Cc2ccccc2)cc1 | 13.7% (inactive) |
| CCN(CC)CC#CCOC(=O)[C@]1(C)CCC[C@]2(C)[C@H]3C[C@H]4C(C(C)C)=C[C@]3(CC[C@H]21)[C@@H]1C(=O)CCC(=O)[C@@H]14 | 59.2% (inactive) |
| COC(=O)[C@]1(C)CCC[C@]2(C)[C@H]3C[C@H]4C(C(C)C)=C[C@]3(CC[C@H]21)[C@@H]1C(=O)N(CCC#N)C(=O)[C@@H]14 | 101% (inactive) |
| COc1cc(-c2nn(-c3ccc(Br)cc3)cc2CO)ccc1O | 101% (inactive) |
| CCCCn1c2cc(OCc3cn(-c4ccc(Cl)cc4)nn3)ccc2c2ccnc(C)c21 | 21.5% (inactive) |
| Sc1cccc2cccnc12 | 6.81% (active) |
| CC[C@H](Nc1ncnc2nc[nH]c12)c1nc2cccc(CC(=O)c3ccc(C(=O)NO)cc3)c2c(=O)n1-c1ccccc1 | 89.9% (inactive) |
| CCC1S/C(=N\N=C(/C)c2ccc[nH]2)N(c2ccccc2)C1=O (stereo not given) | 104% (inactive) |
| CCOC(=O)c1sc(/N=C2\NC(=O)/C(=C/c3ccc(N4CCN(C)CC4)cc3)S2)nc1C | 109% (inactive) |
